# Only some compounds are listed: those with a hit (about 1.6% of all), similar ones and a draw of the others.
# VLA-4 inh: inhibition in a human VLA-4 binding assay; P13612; VLA-4 expressing cells, ligand binding flow cytometry; inhibition, % (about 7 µM as worked out from the volumes in the protocol); 330,000 compounds, 0.2% hits; AID 2557; in the data active = inhibition above about 50%
# ATG4B inhibitor: inhibitors of human ATG4B cysteine protease. ATG4B cleavage of LC3-PLA2, NBD-HPC fluorescence, 1 h. inhibition, % at 8.33 µM. 340,000 compounds, 0.51% hits. AID 504462; in the data active = inhibition above about 40%
# PKA-R2B act: activators of human PKA-R2B complex; P22694+P31323; PKA-R2B holoenzyme dissociation, Cy5-IP20 fluorescence polarization; R2B truncated from residue 108, S112A mutant; 0% DMSO only, 100% 113 µM cGMP; activation, % at 11.4 µM; 340,000 compounds, 0.079% hits; AID 504700;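 active = activation above a cutoff set at the mean over all compounds plus 3 SD, cut at about 18% in these data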;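 note: higher means more holoenzyme dissociation and a rise in polarization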
# Target sequence (P31323 whole entry, looked up, other chains not shown, the tested form may be a part): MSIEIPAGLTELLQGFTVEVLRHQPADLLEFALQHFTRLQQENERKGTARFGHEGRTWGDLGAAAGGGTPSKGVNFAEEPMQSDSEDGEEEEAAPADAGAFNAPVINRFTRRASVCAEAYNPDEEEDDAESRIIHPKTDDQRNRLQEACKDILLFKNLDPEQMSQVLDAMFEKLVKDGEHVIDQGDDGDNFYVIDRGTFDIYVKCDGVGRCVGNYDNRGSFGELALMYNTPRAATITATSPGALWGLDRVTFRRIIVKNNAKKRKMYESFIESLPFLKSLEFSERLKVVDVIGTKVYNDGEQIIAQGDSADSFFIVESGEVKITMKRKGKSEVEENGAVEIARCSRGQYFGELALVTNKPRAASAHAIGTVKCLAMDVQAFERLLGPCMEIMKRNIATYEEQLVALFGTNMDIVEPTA
# NRP1-CendR mod: alters CendR peptide binding to human NRP-1. 360,000 compounds, 0.85% hits. FAM-RPARPAR peptide binding to NRP-1, fluorescence polarization. inhibition, % at 25 µM. O14786;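 active = inhibition or corrected inhibition above about 18%, plus a signal ratio from 0.5 to 1.5, limit read from the data, passing the limit was not always enough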
# PKA-R1A activ: activators of PKA-R1A complex; 340,000 compounds, 0.083% hits; activation, % at 11.4 µM; P00514+P68181; PKA-R1A dissociation, Cy5-IP20 fluorescence polarization; scaled: DMSO 0%, 113 µM cGMP 100%;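 active = percent activation above the mean of all tested compounds plus 3 SD, cut at about 19% in these data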;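 note: higher means more PKAc released from R1A so a rise in polarization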
# Starred values were filed as active, the others as inactive; / = not tested or not shown.
SMILES,VLA-4 inh,ATG4B inhibitor,PKA-R2B act,NRP1-CendR mod,PKA-R1A activ
Cc1ccc2cc(C#N)c(SCC(=O)N3CCCc4ccccc43)nc2c1C,13,-4,8,24*,7
CC1CCN(C(=O)N[C@@H](Cc2ccccc2)C(=O)O)CC1,6,-2,-16,20*,-14
Cc1cc(NC(=O)CCC(=O)N(Cc2ccco2)C2(C(=O)NC3CCCC3)CCCCC2)no1,-11,-9,-4,19*,-1
CCOC(=O)c1c(C)oc2c1c(C=NCCC(=O)O)c(O)c1ccccc12,-4,21,4,26*,-4
CC(C)CN1C(=O)c2ccc(NC(=O)c3ccco3)cc2C1=O,6,2,4,1,-2
Cc1csc(NC(=O)Nc2ccc(Cl)cc2)n1,-6,-8,-5,26*,8
COc1ccccc1Nc1nn2c(=O)c3ccc(C(=O)N4CCC(C)CC4)cc3nc2s1,0,19,-6,25*,-3
COc1ccccc1Cc1c(-c2ccco2)nc2cc(C)c(Br)c(C)n12,/,/,/,-19,/
O=C(O)CCN1C(=O)c2ccc(NC(=O)c3ccco3)cc2C1=O,10,-8,6,21*,1
C=CCOc1ccccc1CN1CCC(Oc2ccc(C(=O)N3CCCC3)cc2)CC1,-98,15,1,4,7
Cc1onc(-c2ccccc2)c1C(=O)Nc1c(C)n(C)n(-c2ccccc2)c1=O,20,-4,-10,38*,-19
O=C(Nc1cccc(C(F)(F)F)c1)C1Cc2c(-c3cccc(F)c3)ccnc2O1 (stereo not drawn),/,/,/,30*,/
Cc1ccc(S(=O)(=O)N2[C@H](CC(=O)c3cccs3)OC[C@@H]2C(C)C)cc1,/,/,/,-5,/
CN1C(C(=O)NCc2cccc(C(F)(F)F)c2)CC2Cn3c(nc4cc5ccccc5cc43)C21 (stereo not drawn),-17,2,-3,-5,-4
CC(C(=O)OCC(=O)Nc1ccc2c(c1)OCO2)N1C(=O)c2ccccc2C1=O (stereo not drawn),-8,2,-1,22*,-7
COc1cccc(CNC(=O)CCC2CCCN(C(=O)C3=CC(=O)CC(C)(C)O3)C2)c1 (stereo not drawn),18,-2,-9,38*,-1
CC1(C)OC2CC(=O)OCC23C1CC(=O)C1(C)C3CCC2(C)C(c3ccoc3)OC(=O)C3OC321 (stereo not drawn),/,/,/,7,/
CC(C)(C)NCC(=Cc1ccccc1)C(=O)c1ccccc1,/,1,1,22,-1
CC(=O)Nc1ccc(CN(C)c2c(C)nc3ccc(C(=O)N(C)Cc4ccco4)cn23)cc1,/,/,/,9,/
CCN1/C(=C/C=C/c2oc3ccc4ccccc4c3[n+]2CC)Oc2ccc3ccccc3c21,/,91*,/,/,/
Cc1ccc(OC(C)C(=O)Nc2ccccc2C(=O)N2CCN(C)CC2)cc1 (stereo not drawn),-4,-6,2,20*,-2
CCN(CC)C(=O)c1nc[nH]c1C(=O)N1CCN(c2ccccc2)CC1,-3,-16,-11,30*,2
Cc1cccc(NC(=O)CSc2nc3nc4c(cc3c(=O)n2-c2ccccc2)CCCC4)c1,0,8,-11,-2,-6
CC(C)C(NC(=O)OC(C)(C)C)C(=O)NC(CCC(=O)OCc1ccccc1)C(N)=O (stereo not drawn),4,2,6,0,6
Cc1ccc(S(=O)(=O)Nc2ccc(C(=O)N3CCOCC3)cc2)cc1,3,-3,-4,-1,-9
SMILES,VLA-4 inh,ATG4B inhibitor,PKA-R2B act,NRP1-CendR mod,PKA-R1A activ
CCOC(=O)[C@]12CCC=C1N(Cc1ccc3c(c1)OCO3)C(=O)[C@H](CC(=O)NCCc1ccccc1OC)C2,/,/,/,4,/
Cc1ccc(S(=O)(=O)NCC(c2ccco2)S(=O)(=O)c2ccccc2)cc1 (stereo not drawn),-17,-8,-9,-21,-4
CN(C)C(=O)c1cccc(-c2cnc3c(NC=O)cc(-c4ccc(N(C)C)cc4)cn23)c1,/,/,/,-105,/
CCn1c(=O)c2c(nc(SCC(=O)N3CCCC(C)C3)n2C)n(C)c1=O (stereo not drawn),6,-10,11,1,2
Clc1ccc(/C=N/c2c(-c3ccco3)nc3ccccn23)cc1,-9,-4,5,36*,1
COC(=O)COc1ccc(S(=O)(=O)N2CCN(c3ccc(F)cc3)CC2)cc1,10,-19,9,-10,1
Cc1c(NC(=O)c2cc3ccccc3o2)c(=O)n(-c2ccccc2)n1C,-2,-2,2,-13,0
Cc1cc(C)c(S(=O)(=O)/N=C2\C=C(NS(=O)(=O)c3ccccc3)C(=O)c3ccccc32)c(C)c1,-3,0,-10,28*,6
CCCN(C)C1CN(Cc2cn(Cc3cc(C)cc(C)c3)nn2)S(=O)(=O)C1 (stereo not drawn),/,/,/,3,/
COCCN1CC(C(=O)NCCc2nc(C)c(C)s2)CCC1=O (stereo not drawn),6,5,-3,2,-10
COc1cccc(CN(C)C(=O)CN2C(=O)NC(c3ccccc3)(c3ccccc3)C2=O)c1OC,5,-15,-6,5,-2
O=S(=O)(O)c1cc(O)c2cc(Nc3ccccc3)ccc2c1,/,3,-5,42*,-5
C[C@H](C(O)c1ccccc1)N(C)C(=O)CN (stereo partly drawn),-3,6,-1,1,4
COC(=O)CNc1ccc2c(c1)OCO2,8,3,-5,25*,-3
COC(=O)CCCC1=CC2=C(c3ccccc3)C(=O)C(C)(OC(=O)C3CCCC3)C(=O)C2=CN1C1CCCC1 (stereo not drawn),-9,-18,-5,30*,0
Cc1ccc(N(CC(=O)Nc2ccccc2-c2ccccc2)S(=O)(=O)c2ccccc2)cc1,-4,38,-1,-6,7
CCOC(=O)C(C)Sc1nc2ccccc2c(=O)n1CC (stereo not drawn),-5,18,-12,42*,-12
O=C(NCCC1=CCCCC1)c1ccc(Br)o1,2,-8,7,4,-1
O=C(NCc1ccccc1)C1c2ccccc2OCC(=O)N1CCc1c[nH]c2ccccc12 (stereo not drawn),/,/,/,-4,/
CCOc1ccc(/C=N/OCC(=O)Nc2ccc3c(c2)OCO3)cc1,23,-2,3,32*,8
CSc1ncccc1C(=O)OCC(=O)NC1CCCCC1,-4,-6,-10,23*,6
CN(C)c1ccccc1-c1csc(N2CCC(C(N)=O)CC2)n1,19,11,0,-10,-8
COc1ccc([C@H]2C[C@H](O)[C@@H](n3cc(-c4ccc(F)cc4)nn3)CN2C(=O)c2cccs2)cc1,/,/,1,-3,2
CN1CCN(S(=O)(=O)c2cccc3nsnc23)CC1,4,-8,3,5,3
Cc1ccc(C(c2c(C)nn(-c3ccccc3)c2N)c2c(C)nn(-c3ccccc3)c2N)cc1,-6,-17,6,30*,1
CC1CCC(NC(=O)CSc2nncn2C)CC1 (stereo not drawn),2,-12,-5,23*,-7
CNC(=S)N1N=C(c2ccc(Br)cc2)CC1c1ccc(N(C)C)cc1 (stereo not drawn),-10,4,-1,32*,6

# Screens from PubChem BioAssay.
